# High-throughput results from PubChem.
# A selection: hits, their analogues and other compounds. The true share with any hit is near 6.7%.
# T cruzi growth-1: blocks T. cruzi growth in NIH3T3 culture | T. cruzi beta-gal in NIH3T3, GalScreen luminescence, 90 h | inhibition, % at 8.34 µM | 77,000 compounds, 5.9% hits | AID 624255;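 active means mean inhibition above about 93%, with at least 55% of replicates each passing it, limit read from the data, passing the limit was not always enough; inconclusive means only one of those two conditions holds; inactive means neither condition holds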
# Pf Dd2 inh: inhibitors of Plasmodium falciparum Dd2 growth. P. falciparum Dd2 growth, SYBR Green, 72 h; hits give low values. activity change, % at 10 µM. 94,000 compounds, 2.3% hits; in the data active means activity change below about -80%; inconclusive means no clear call, values can overlap the other calls
# C diff growth: blocks growth of Clostridium difficile | Clostridium difficile clinical isolate growth, OD600, 24 h; hits give low values | growth activity, negative = inhibition, % at 16 µg/mL (by protocol) | 86,000 compounds, 0.25% hits;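 active means mean growth activity at or below -80% and every replicate also at or below -80%; inconclusive means mean at or below -80% but some replicate above -80%; inactive means mean growth activity above -80%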;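 further: 0% = DMSO wells and -100% = levofloxacin 16 µg/mL wells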
# T cruzi growth-2: Trypanosoma cruzi proliferation inhibition; inhibition, % at 8.35 µM; AID 651739; T. cruzi beta-gal in NIH3T3, GalScreen luminescence, 90 h; 5,600 compounds, 72% hits; shares compounds with T cruzi growth-1;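 active means mean replicate inhibition above about 95% and at least 55% of replicates individually reaching it, limit read from the data; inconclusive means only one of the two criteria is met; inactive means neither criterion is met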
# T cruzi growth-3: blocks T. cruzi growth in NIH3T3 host cells; shares compounds with T cruzi growth-1; T. cruzi beta-gal in NIH3T3, GalScreen luminescence, 90 h; inhibition, % at 2.09 µM; 5,600 compounds, 21% hits; AID 651740;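 active means mean inhibition above about 95%, with at least 55% of replicates also reaching it, limit read from the data; inconclusive means meets just one of the two conditions; inactive means meets neither condition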;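 further: plate controls were neutral control median for no effect and positive control median for full effect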
# NIH3T3 tox: kills mouse NIH/3T3 fibroblasts. 5,600 compounds, 14% hits. NIH/3T3 viability, CellTiter-Glo ATP luminescence, 90 h. shares compounds with T cruzi growth-1. cytotoxicity (signal decrease), % at 8.35 µM;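 active means mean signal decrease across replicates above about 35% based on untreated-well scatter, with enough replicates individually passing, limit read from the data; inconclusive means no rule stated though some were filed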;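 further: 0% = median of neutral control wells and 100% = median of positive control wells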
# NIH3T3 tox 2: kills mouse NIH/3T3 fibroblasts | shares compounds with T cruzi growth-1 | NIH/3T3 viability, CellTiter-Glo ATP luminescence, 90 h | inhibition, % at 24.9 µM | 5,600 compounds, 56% hits;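 active means mean loss of cell viability signal at or above a set limit, and enough replicates individually reaching it; inconclusive means meets only the mean limit or only the replicate share; inactive means meets neither condition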;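 further: 0% = median of neutral control wells and 100% = median of positive control wells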
# An asterisk follows results filed as active; ? = inconclusive; . = not tested or not shown.
SMILES,T cruzi growth-1,Pf Dd2 inh,C diff growth,T cruzi growth-2,T cruzi growth-3,NIH3T3 tox,NIH3T3 tox 2
COc1cccc(NC(=O)N[C@@H]2CC[C@H](CC(=O)NCc3ccncn3)O[C@@H]2CO)c1,25,-1,.,.,.,.,.
COc1cccc(S(=O)(=O)N(C)C[C@H]2OCc3ccccc3-c3c(n(C)c4ccccc34)C(=O)N([C@H](C)CO)C[C@H]2C)c1,0,-43,-1,.,.,.,.
CC(C)CC#Cc1ccc2c(c1)O[C@H](CN(C)Cc1ccncc1)[C@@H](C)CN([C@H](C)CO)S2(=O)=O,122*,-77,11,104*,104*,30,105*
N#Cc1ccc(-c2ccc3c(c2)[C@H]2[C@H](CCN2C(=O)C2CC2)[C@H](CO)N3)cc1,93,12,-9,.,.,.,.
CN1C(=O)c2cc(NC(=O)C3CCCC3)ccc2OC[C@H]2O[C@@H](CC(=O)NCCc3ccncc3)CC[C@@H]21,.,1,-3,.,.,.,.
C[C@@H]1CN([C@H](C)CO)C(=O)c2cc(NC(=O)Nc3ccccc3)ccc2O[C@@H]1CN(C)Cc1ccc(-c2ccccc2)cc1,65,24,8,.,.,.,.
C[C@@H]1CCCCO[C@@H](CN(C)S(=O)(=O)c2ccc(Cl)cc2)[C@H](C)CN([C@H](C)CO)C(=O)c2cc(NS(=O)(=O)c3ccccc3)ccc2O1,104,-70,0,.,.,.,.
C[C@H]1CCCCO[C@H](CN(C)Cc2ccc(C(F)(F)F)cc2)[C@@H](C)CN([C@@H](C)CO)C(=O)c2cc(NS(=O)(=O)c3ccccc3)ccc2O1,?,-36,.,91,97*,3,104*
CC(C)C#Cc1ccc([C@@H]2[C@H](C#N)N(C(=O)c3cccc(F)c3)[C@H]2CO)cc1,?,-28,-5,92,106*,16,78*
CO[C@@H](CN(C)C(=O)c1cnccn1)[C@H](C)CN([C@@H](C)CO)S(=O)(=O)c1ccc(F)cc1,-38,17,.,.,.,.,.
C[C@@H]1CCCCO[C@@H](CN(C)Cc2ccc(Cl)c(Cl)c2)[C@H](C)CN([C@@H](C)CO)C(=O)c2cc(NS(=O)(=O)c3cccs3)ccc2O1,?,-52,-2,96*,108*,118*,103*
C[C@@H]1CCCCO[C@@H](CN(C)C)[C@H](C)CN([C@@H](C)CO)C(=O)c2cc(NC(=O)Nc3ccc(F)cc3)ccc2O1,0,33,5,.,.,.,.
C[C@@H]1CCCCO[C@H](CN(C)C(=O)CCCN(C)C)[C@@H](C)CN([C@H](C)CO)C(=O)c2cc(NC(=O)Cc3ccccc3)ccc2O1,72,24,-3,.,.,.,.
COc1ccccc1C#Cc1ccc2c(c1)O[C@@H](CN(C)Cc1cccnc1)[C@@H](C)CN([C@@H](C)CO)S2(=O)=O,.,-37,8,.,.,.,.
O=C(C[C@H]1C[C@H]2c3cc(NC(=O)NC4CCCC4)ccc3O[C@H]2[C@H](CO)O1)NCc1ccccc1,53,-15,.,.,.,.,.
O=C(NCC[C@H]1CC[C@@H](NS(=O)(=O)c2cccc(F)c2)[C@@H](CO)O1)C1CC1,-72,-36,.,.,.,.,.
O=C(C[C@@H]1C[C@H]2c3cc(NS(=O)(=O)c4ccc(F)cc4)ccc3O[C@H]2[C@H](CO)O1)NCC1CC1,-22,-5,-1,.,.,.,.
C[C@@H]1CCCCO[C@H](CN(C)S(=O)(=O)c2ccc(F)cc2)[C@H](C)CN([C@H](C)CO)C(=O)c2cc(NC(=O)Nc3cccc4ccccc34)ccc2O1,101*,-79,-5,104*,108*,-12,15
C[C@H](CO)N1C[C@H](C)[C@H](CN(C)S(=O)(=O)c2ccc(Cl)cc2)OCCCC[C@H](C)Oc2ccc(NC(=O)Cc3ccccc3)cc2C1=O,105*,-72,3,100*,109*,-11,11
Cc1ccc(S(=O)(=O)Nc2ccc3c(c2)C(=O)N([C@@H](C)CO)C[C@@H](C)[C@H](CN(C)C(=O)NC2CCCCC2)OCCCC[C@H](C)O3)cc1,114*,-51,-3,92,-32,-20,-16
Cc1ccc(-c2ccc3c(c2)O[C@@H](CN(C)C(=O)Nc2ccc(F)cc2)[C@@H](C)CN([C@H](C)CO)S3(=O)=O)cc1,122*,-7,4,108*,89,55*,45*
COc1ccc(CN(C)C[C@H]2OCCCC[C@@H](C)Oc3ccc(NS(=O)(=O)c4ccc(Cl)cc4)cc3C(=O)N([C@@H](C)CO)C[C@H]2C)cc1,?,-59,6,82,68,38*,106*
CC(C)NC(=O)N(C)C[C@@H]1Oc2ccc(NC(=O)Cc3cn(C)c4ccccc34)cc2C(=O)N([C@H](C)CO)C[C@H]1C,-10,-6,1,.,.,.,.
COc1ccc(C#Cc2cnc3c(c2)C(=O)N([C@@H](C)CO)C[C@H](C)[C@H](CN(C)C(=O)Nc2cccc(OC)c2)O3)cc1,58,-37,17,.,.,.,.
C[C@H](CO)N1C[C@H](C)[C@H](CN(C)C(=O)NC2CCCCC2)OCCCC[C@H](C)Oc2ccc(NC(=O)Nc3ccc(C(F)(F)F)cc3)cc2C1=O,80,-45,3,.,.,.,.
SMILES,T cruzi growth-1,Pf Dd2 inh,C diff growth,T cruzi growth-2,T cruzi growth-3,NIH3T3 tox,NIH3T3 tox 2
CO[C@@H]1CN(C)C(=O)c2ccc(NC(=O)Nc3ccc(Cl)cc3)cc2OC[C@@H](C)NC[C@@H]1C,-76,.,.,.,.,.,.
COc1ccc(S(=O)(=O)N(C)C[C@H]2OCCCC[C@@H](C)Oc3ccc(NS(=O)(=O)c4cccs4)cc3C(=O)N([C@H](C)CO)C[C@H]2C)cc1,110*,-72,-13,113*,29,1,-20
O=C(NCc1ccccc1)[C@@]1(Cc2ccccc2)COC(c2ccc(OCCCO)cc2)=N1,.,.,14,.,.,.,.
CC=Cc1ccc2n(c1=O)C[C@H]1[C@H](CO)[C@@H](C(=O)Nc3ccc(-c4ccccc4)cc3)N(C)[C@@H]21 (mixture of isomers),90,.,18,.,.,.,.
COc1ccc2c3c([nH]c2c1)[C@@H](CO)N(Cc1cc(F)ccc1F)CC31CN(C(C)=O)C1,.,-74,4,.,.,.,.
CCS(=O)(=O)N1CC2(C1)CN(S(=O)(=O)c1ccc(C)cc1)[C@H](CO)c1[nH]c3cc(OC)ccc3c12,.,-40,-5,.,.,.,.
COc1ccc2c3c(n(C)c2c1)[C@H](CO)N(Cc1ccc(F)cc1)CC31CN(CC2CC2)C1,.,-13,13,.,.,.,.
Cc1ccc(S(=O)(=O)Nc2cccc3c2O[C@@H](CN(C)Cc2ccc(C(F)(F)F)cc2)[C@@H](C)CN([C@H](C)CO)C3=O)cc1,102*,-13,32,109*,68,30,87*
C/C=C/c1cnc2c(c1)C(=O)N([C@@H](C)CO)C[C@@H](C)[C@@H](CN(C)Cc1ccc3c(c1)OCO3)O2,.,-1,3,.,.,.,.
O=C(Nc1ccccc1F)N1CC(=O)N2[C@@H](CO)[C@@H](c3ccc(-c4cccnc4)cc3)[C@@H]2C1,.,-12,-7,.,.,.,.
COc1cccc(S(=O)(=O)N[C@H]2C=C[C@@H](CC(=O)NC3Cc4ccccc4C3)O[C@@H]2CO)c1,52,-10,.,.,.,.,.
COCC(=O)N(C)C[C@@H]1Oc2ncc(-c3ccccc3OC)cc2C(=O)N([C@H](C)CO)C[C@@H]1C,40,5,-1,.,.,.,.
O=C(Nc1ccc(F)cc1)N[C@H]1CC[C@@H](CCn2cc(C3(O)CCCC3)nn2)O[C@@H]1CO,29,-9,1,.,.,.,.
C/C=C/c1ccc([C@@H]2[C@@H](CO)N(C(=O)CC3CC3)C23CN(S(C)(=O)=O)C3)cc1,.,13,-5,.,.,.,.
